From PubChem BioAssay (NCATS)
“And” between values parts separate entries of the source, which are not always exact repeats. Equal values may be shown once. Records with an inconclusive call do not appear. A call without a number means that no potency is given here. Where a structure was tested more than once in an assay, its records may differ in their call. The source made the active and inactive calls. Unless noted, calls come from the whole dose curve; as a rule, active = well fitted curve in the direction sought with a large enough effect; inconclusive = small, poorly fitted or top-dose-only effect, or another doubt; inactive = no such curve, though single readings can be large; an effect the other way counts as inactive or inconclusive.

Key:
[1] = molecular target: Cytochrome P450 2D6 (Homo sapiens) (UniProt P10635); assay: Cytochrome P450 family 2 subfamily D member 6 (CYP2D6) small molecule antagonists: luciferase biochemical (cell-free) qHTS assay (AID 1645840; active = well fitted curve in the direction sought with a large enough effect in the repeat runs; an effect the other way counts as inactive or inconclusive; note: nearly all actives have a fitted effect of over 55% in size); settings: P450-Glo CYP2D6 enzyme, luciferin luminescence, 1 h; series mostly up to 57.4 µM
Cytochrome P450 2D6 (Homo sapiens), sequence (P10635 whole entry, looked up): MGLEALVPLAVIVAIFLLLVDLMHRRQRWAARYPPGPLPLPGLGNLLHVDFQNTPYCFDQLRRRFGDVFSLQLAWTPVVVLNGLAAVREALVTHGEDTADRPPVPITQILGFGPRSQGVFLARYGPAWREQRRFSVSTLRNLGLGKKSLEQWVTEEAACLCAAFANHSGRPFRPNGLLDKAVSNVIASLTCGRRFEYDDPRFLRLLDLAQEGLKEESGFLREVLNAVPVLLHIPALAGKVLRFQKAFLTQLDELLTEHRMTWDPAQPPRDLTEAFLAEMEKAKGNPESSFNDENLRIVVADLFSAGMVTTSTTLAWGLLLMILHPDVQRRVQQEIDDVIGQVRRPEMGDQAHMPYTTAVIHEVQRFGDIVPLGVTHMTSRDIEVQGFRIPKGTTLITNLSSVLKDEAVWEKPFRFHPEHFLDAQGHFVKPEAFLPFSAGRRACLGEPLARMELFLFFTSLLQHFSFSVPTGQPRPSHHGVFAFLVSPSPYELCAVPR
Procedure, shortened: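 P450-Glo CYP2D6 system: proluciferin substrate converted by enzyme to luciferin, read by luminescence proportional to activity. Enzyme-substrate mix with compound 10 min at room temperature, then NADPH regeneration 1 h before detection reagent.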

Papain (Carica papaya) = Papain (Carica papaya) (UniProt P00784); assay: Primary qHTS assay for inhibitors of the protease papain (AID 1645873); settings: papain Z-FR-AMC cleavage, AMC fluorescence; series mostly up to 49.8 µM;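 note: papain turnover of Z-FR-AMC read as the AMC fluorescence gain over 10 min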
Papain (Carica papaya), sequence (P00784 whole entry, looked up): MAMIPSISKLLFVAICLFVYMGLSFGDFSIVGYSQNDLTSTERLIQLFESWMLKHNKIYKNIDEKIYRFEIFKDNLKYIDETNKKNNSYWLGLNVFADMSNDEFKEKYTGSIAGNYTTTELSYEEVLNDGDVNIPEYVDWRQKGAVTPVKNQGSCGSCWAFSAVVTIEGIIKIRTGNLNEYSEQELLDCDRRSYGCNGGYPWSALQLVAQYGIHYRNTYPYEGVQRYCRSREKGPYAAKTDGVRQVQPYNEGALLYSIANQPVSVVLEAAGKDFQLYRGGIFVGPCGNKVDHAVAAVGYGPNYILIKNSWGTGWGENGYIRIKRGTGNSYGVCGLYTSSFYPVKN

[2] = molecular target: Cytochrome P450 2C9 (Homo sapiens) (UniProt P11712); assay: Cytochrome P450 family 2 subfamily C member 9 (CYP2C9) small molecule antagonists: luciferase biochemical (cell-free) qHTS assay (AID 1645842; active = well fitted curve in the direction sought with a large enough effect in the repeat runs; an effect the other way counts as inactive or inconclusive; note: nearly all actives have a fitted effect of over 55% in size; note: potency is the fitted concentration of half-maximal effect); settings: P450-Glo CYP2C9 enzyme assay, luciferin luminescence; series mostly up to 57.4 µM
Cytochrome P450 2C9 (Homo sapiens), sequence (P11712 whole entry, looked up): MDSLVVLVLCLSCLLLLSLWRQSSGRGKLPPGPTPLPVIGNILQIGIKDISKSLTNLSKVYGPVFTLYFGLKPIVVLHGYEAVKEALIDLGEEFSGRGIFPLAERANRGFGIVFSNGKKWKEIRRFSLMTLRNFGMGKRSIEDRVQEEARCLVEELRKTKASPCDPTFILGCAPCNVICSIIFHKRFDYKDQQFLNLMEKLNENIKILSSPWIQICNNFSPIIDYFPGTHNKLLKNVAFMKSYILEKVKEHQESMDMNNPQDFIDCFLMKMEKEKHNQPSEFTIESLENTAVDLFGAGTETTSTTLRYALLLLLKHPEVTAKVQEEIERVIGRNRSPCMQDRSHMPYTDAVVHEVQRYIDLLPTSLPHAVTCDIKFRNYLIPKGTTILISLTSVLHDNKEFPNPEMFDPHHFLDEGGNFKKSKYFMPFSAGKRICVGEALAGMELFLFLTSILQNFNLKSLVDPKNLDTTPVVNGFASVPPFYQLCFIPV
Procedure, shortened: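 P450-Glo CYP2C9 system: proluciferin substrate with enzyme in mix containing 0.4% BSA, 10 min at room temperature, then NADPH regeneration solution added and incubated 1 h at 37C. Detection reagent stopped reaction; luminescence read after 20 min as RLU.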

[3] = Primary qHTS for inhibitors of nuclear receptor binding SET domain protein 2 (NSD2) in an RCH-ACV wild type WT cells (2C) (AID 1645877); settings: RCH-ACV NSD2 WT (2C) viability, CellTiter-Glo, 72 h; series mostly up to 44.9 µM; note: nearly all actives have a fitted effect of over 70% in size; note: potency is the fitted concentration of half-maximal effect
[4] = molecular target: Rap guanine nucleotide exchange factor 3 (Homo sapiens) (UniProt O95398); assay: Confirmatory qHTS for antagonist of cAMP-regulated guanine nucleotide exchange factor 3 (EPAC1) (AID 1645880); settings: EPAC1 Rap1B-BODIPY-GDP exchange, fluorescence; series mostly up to 115 µM; note: nearly all actives have a fitted effect of over 55% in size
Rap guanine nucleotide exchange factor 3 (Homo sapiens), sequence (O95398 whole entry, looked up): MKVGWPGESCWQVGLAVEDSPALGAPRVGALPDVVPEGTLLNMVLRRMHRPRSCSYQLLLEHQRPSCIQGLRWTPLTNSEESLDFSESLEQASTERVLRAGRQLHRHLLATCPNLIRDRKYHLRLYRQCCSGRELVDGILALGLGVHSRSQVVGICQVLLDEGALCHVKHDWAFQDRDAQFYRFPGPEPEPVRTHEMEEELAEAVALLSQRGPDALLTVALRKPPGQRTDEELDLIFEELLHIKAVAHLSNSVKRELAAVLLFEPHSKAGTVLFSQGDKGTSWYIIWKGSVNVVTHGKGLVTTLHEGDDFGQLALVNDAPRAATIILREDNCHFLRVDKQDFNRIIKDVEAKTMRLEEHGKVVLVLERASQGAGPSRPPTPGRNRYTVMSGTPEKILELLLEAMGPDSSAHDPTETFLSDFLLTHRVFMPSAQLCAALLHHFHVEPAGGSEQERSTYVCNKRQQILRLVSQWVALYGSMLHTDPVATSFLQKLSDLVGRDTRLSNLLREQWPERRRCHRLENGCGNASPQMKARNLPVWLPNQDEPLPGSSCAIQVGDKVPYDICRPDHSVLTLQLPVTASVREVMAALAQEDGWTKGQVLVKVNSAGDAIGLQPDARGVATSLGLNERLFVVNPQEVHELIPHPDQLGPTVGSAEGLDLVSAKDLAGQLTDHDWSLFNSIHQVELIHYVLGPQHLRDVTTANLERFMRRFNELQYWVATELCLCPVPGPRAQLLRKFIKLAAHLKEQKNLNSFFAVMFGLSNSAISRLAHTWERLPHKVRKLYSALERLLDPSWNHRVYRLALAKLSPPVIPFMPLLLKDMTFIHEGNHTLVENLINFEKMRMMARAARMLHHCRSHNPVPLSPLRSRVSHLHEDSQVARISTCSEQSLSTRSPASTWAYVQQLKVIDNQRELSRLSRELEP
Procedure, shortened: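 Released BODIPY-GDP fluoresces less than Rap1-bound BODIPY-GDP; the signal is followed at 480/540 nm at 5-min intervals over 30 min, after 5 min at room temperature. Reactions contain 100 nM EPAC1, 250 nM RAP1B-BODIPY-GDP and 50 uM GDP; results are normalized to ATA and DMSO.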

[5] = molecular target: Rap guanine nucleotide exchange factor 3 (Homo sapiens) (UniProt O95398); assay: Confirmatory qHTS for agonist of cAMP-regulated guanine nucleotide exchange factor 3 (EPAC1) (AID 1645881); settings: EPAC1 Rap1B BODIPY-GDP exchange fluorescence, 100% = cAMP control response; series mostly up to 154 µM;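 note: EPAC1 catalysed release of BODIPY-GDP from Rap1B seen as fluorescence loss; nearly all actives have a fitted effect of over 75% in size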
[6] = molecular target: Rap guanine nucleotide exchange factor 4 (Homo sapiens) (UniProt Q8WZA2); assay: Confirmatory qHTS for agonist of cAMP-regulated guanine nucleotide exchange factor 4 (EPAC2) (AID 1645884); settings: EPAC2 GEF activity, Rap1B-BODIPY-GDP fluorescence; series mostly up to 154 µM;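 note: nucleotide exchange releases bodipy-GDP from Rap1 and this lowers its fluorescence; nearly all actives have a fitted effect of over 65% in size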
Rap guanine nucleotide exchange factor 4 (Homo sapiens), sequence (Q8WZA2 whole entry, looked up, the tested form may be a part): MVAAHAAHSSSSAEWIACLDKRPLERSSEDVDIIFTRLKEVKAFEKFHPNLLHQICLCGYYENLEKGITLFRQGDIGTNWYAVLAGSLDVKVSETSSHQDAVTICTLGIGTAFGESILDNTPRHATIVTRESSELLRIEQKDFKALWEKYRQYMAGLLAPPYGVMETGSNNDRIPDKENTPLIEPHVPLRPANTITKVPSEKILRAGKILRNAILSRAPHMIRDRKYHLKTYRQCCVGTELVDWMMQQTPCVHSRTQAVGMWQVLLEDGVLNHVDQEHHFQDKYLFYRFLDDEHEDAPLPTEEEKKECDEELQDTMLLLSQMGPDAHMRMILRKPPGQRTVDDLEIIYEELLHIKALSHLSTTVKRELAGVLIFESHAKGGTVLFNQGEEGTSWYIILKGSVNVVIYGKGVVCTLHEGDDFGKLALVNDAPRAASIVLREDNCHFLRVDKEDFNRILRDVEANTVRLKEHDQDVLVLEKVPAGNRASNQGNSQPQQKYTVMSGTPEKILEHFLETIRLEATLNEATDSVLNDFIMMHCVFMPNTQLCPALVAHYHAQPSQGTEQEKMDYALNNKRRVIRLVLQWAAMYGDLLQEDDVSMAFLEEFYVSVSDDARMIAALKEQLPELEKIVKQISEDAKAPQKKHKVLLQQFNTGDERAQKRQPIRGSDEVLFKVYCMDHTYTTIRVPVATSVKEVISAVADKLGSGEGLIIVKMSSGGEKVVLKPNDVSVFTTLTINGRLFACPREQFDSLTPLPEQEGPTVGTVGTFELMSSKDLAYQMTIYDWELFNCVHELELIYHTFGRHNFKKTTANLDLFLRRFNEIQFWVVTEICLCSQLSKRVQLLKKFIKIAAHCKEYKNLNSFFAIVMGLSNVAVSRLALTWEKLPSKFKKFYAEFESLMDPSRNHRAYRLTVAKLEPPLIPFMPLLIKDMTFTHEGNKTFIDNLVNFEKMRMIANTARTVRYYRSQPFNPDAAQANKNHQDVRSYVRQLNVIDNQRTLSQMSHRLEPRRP

[7] = molecular target: Rap guanine nucleotide exchange factor 4 (Homo sapiens) (UniProt Q8WZA2); assay: Confirmatory qHTS for antagonist of cAMP-regulated guanine nucleotide exchange factor 4 (EPAC2) (AID 1645885); settings: EPAC2 Rap1B-BODIPY-GDP exchange fluorescence, biochemical; series mostly up to 114 µM; note: nearly all actives have a fitted effect of over 25% in size; note: potency is the fitted concentration of half-maximal effect
[8] = Primary qHTS for inhibitors of nuclear receptor binding SET domain protein 2 (NSD2) in an isogenic RCH-ACV NSD2 p.E1099K mutant (9B) (AID 1645876); settings: RCH-ACV (leukaemia line) NSD2 E1099K (9B) viability, CellTiter-Glo, 72 h; series mostly up to 44.9 µM; note: nearly all actives have a fitted effect of over 70% in size; note: potency is the fitted concentration of half-maximal effect
[9] = NCATS anti-infectives library activity on HEK293 viability as a counter-qHTS vs the C. elegans viability qHTS (AID 1745854); settings: HEK293 viability counter-screen; series mostly up to 41.8 µM
Procedure, shortened: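 CellTiter-Glo luminescence, read on a CCD imager, scored viability of HEK293 cells after 24 hr compound exposure at 37C. Library tested in several concentrations, 1:5 steps, up to 41.7 uM; digitonin served as control.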

[10] = NCATS anti-infectives library activity on the primary C. elegans qHTS viability assay (AID 1745855; calls by dose curve; note: potency is the fitted concentration of half-maximal effect); settings: C. elegans worm area imaging, day 7; series mostly up to 83.3 µM
Procedure, shortened: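 Titration-based screen in worms: eggs hatched overnight in M9, L1 larvae fed TOP10 capsules in S medium with compound, incubated 21 °C for 7 days; fluorescent objects gated by size and intensity at days 0, 3 and 7.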

[11] = molecular target: Catechol O-methyltransferase (Homo sapiens) (UniProt P21964); assay: Confirmatory Screen for Target Class Profiling of Small Molecule Inhibitors of Methyltransferases (AID 1745852); settings: MTase-Glo luminescence, SAH detection, recombinant enzyme; measured here: COMT max response; stronger effect = lower value
Catechol O-methyltransferase (Homo sapiens), sequence (P21964 whole entry, looked up): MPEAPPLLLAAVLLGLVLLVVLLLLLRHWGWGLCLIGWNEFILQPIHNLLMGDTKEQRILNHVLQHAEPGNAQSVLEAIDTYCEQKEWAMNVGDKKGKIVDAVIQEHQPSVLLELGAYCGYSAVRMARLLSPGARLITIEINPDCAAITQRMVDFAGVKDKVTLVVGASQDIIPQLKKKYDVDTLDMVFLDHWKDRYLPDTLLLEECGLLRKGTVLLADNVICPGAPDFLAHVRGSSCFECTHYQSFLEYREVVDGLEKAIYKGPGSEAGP

[12] = molecular target: Guanidinoacetate N-methyltransferase (Homo sapiens) (UniProt Q14353); assay: as above; settings: MTase-Glo luminescence, SAH detection, recombinant enzyme; at 57.3 µM (top of the series)
[13] = molecular target: Nicotinamide N-methyltransferase (Homo sapiens) (UniProt P40261); assay: as above; settings: MTase-Glo luminescence, SAH detection, recombinant enzyme; measured here: NNMT max response; stronger effect = lower value
Nicotinamide N-methyltransferase (Homo sapiens), sequence (P40261 whole entry, looked up): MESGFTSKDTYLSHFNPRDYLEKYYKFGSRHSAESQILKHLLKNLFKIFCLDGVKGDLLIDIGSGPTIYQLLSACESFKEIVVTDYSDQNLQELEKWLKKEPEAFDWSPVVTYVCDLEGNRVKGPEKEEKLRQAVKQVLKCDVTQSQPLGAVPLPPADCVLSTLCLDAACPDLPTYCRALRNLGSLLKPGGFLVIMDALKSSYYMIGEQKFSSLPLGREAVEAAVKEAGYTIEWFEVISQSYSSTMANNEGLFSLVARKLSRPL

[14] = molecular target: Phenylethanolamine N-methyltransferase (Homo sapiens) (UniProt P11086); assay: as above; settings: MTase-Glo luminescence, SAH detection, recombinant enzyme; measured here: PNMT max response; stronger effect = lower value
Phenylethanolamine N-methyltransferase (Homo sapiens), sequence (P11086 whole entry, looked up): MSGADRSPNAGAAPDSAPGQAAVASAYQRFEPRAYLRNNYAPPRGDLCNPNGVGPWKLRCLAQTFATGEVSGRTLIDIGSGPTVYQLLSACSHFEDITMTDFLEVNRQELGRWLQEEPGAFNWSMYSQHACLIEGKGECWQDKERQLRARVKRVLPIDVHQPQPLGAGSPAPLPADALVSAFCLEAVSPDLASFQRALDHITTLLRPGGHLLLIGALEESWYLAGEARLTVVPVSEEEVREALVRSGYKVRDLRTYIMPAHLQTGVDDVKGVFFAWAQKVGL

[15] = molecular target: Rap guanine nucleotide exchange factor 3 (Homo sapiens) (UniProt O95398); assay: Counterscreen qHTS for agonist of cAMP-regulated guanine nucleotide exchange factor 3 (EPAC1) (AID 1645889); settings: EPAC1 Rap1B-BODIPY-GDP exchange, fluorescence; series mostly up to 154 µM; note: nearly all actives have a fitted effect of over 40% in size
Procedure, shortened: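 Rap1B-BODIPY-GDP 250 nM + GDP 50 uM; cpds 7-pt, final 9.74 nM–152 uM (activator mode) or from 7.32 nM upwards (inhibitor mode); RT; FI 480/540 nm at 5 and 30 min, then ± cAMP, reread.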

SMILES: C[N+]1(CCCCC[N+]2(C)CCCC2)CCCC1
- Potency [1]: inactive
- Potency (Papain (Carica papaya)): inactive

SMILES: C#C[C@]1(OC(C)=O)CC[C@H]2[C@@H]3CCC4=C[C@@H](OC(C)=O)CC[C@@H]4[C@H]3CC[C@@]21C
- Potency [1]: inactive
- Potency [2]: 13.6 µM (active)
- Potency [3]: 18.8 µM (active)
- Potency [4]: inactive
- outcome [5]: inactive
- Potency [6]: inactive
- Potency [7]: inactive

SMILES: CC/C(=C(/CC)c1ccc(O)cc1)c1ccc(O)cc1
- Potency [8]: inactive
- Potency [3]: 10.6 µM (active) and inactive

SMILES: CC(CCc1ccccc1)NCC(O)c1ccc(O)c(C(N)=O)c1 (stereo unspecified)
- Potency (Papain (Carica papaya)): inactive
- Potency [8]: inactive
- Potency [3]: inactive

SMILES: C[C@]12C=CC(=O)C=C1[C@@H](F)C[C@@H]1[C@@H]2[C@@H](O)C[C@@]2(C)[C@H]1CC[C@]2(O)C(=O)CO
- Potency [2]: inactive
- Potency [3]: 0.0422 µM (active)

SMILES: NCCC(O)(P(=O)(O)O)P(=O)(O)O
- Potency [2]: inactive
- Potency [8]: inactive
- Potency [3]: inactive
- Potency [9]: inactive

SMILES: O=C1OC(c2ccc(O)cc2)(c2ccc(O)cc2)c2ccccc21
- Potency [4]: inactive
- outcome [5]: inactive
- Potency [6]: inactive
- Potency [7]: 24.8 µM (active) and 27.8 µM (active)

SMILES: COc1ccc(CN2CCN(C(c3ccc(F)cc3)c3ccc(F)cc3)CC2)c(OC)c1OC
- Potency [2]: 11 µM (active)
- Potency [3]: 16.3 µM (active)

SMILES: COCc1c(C(C)C)nc(C(C)C)c(/C=C/[C@@H](O)C[C@@H](O)CC(=O)O)c1-c1ccc(F)cc1
- Potency [8]: 0.335 µM (active)
- Potency [3]: 0.211 µM (active)

SMILES: COc1cccc2c1C(=O)c1c(O)c3c(c(O)c1C2=O)C[C@@](O)(C(=O)CO)C[C@@H]3O[C@H]1C[C@H](N)[C@H](O)[C@H](C)O1
- Potency [2]: inactive
- Potency [8]: 188 nM (active) and 33.2 nM (active)
- Potency [3]: 150 nM (active) and 26.3 nM (active)
- Potency [10]: 23 µM (active)

SMILES: Nc1cc(Cl)c(NC2=NCCN2)c(Cl)c1
- Potency (Papain (Carica papaya)): inactive

SMILES: COc1cc2c(cc1OC)C(=O)C(CC1CCN(Cc3ccccc3)CC1)C2 (stereo unspecified)
- Potency [3]: 21.1 µM (active)

SMILES: CC1(C)CCC(NC(=O)[C@@H](N)CCC(=O)O)CC1
- Potency (Papain (Carica papaya)): inactive

SMILES: NC(=NCCCCCCN=C(N)/N=C(\N)Nc1ccc(Cl)cc1)/N=C(\N)Nc1ccc(Cl)cc1
- Potency [2]: 24.5 µM (active)
- Potency [8]: 2.99 µM (active) and 3.65 µM (active)
- Potency [3]: 5.96 µM (active) and 3.65 µM (active)
- activity [11]: -5.42%
- activity change, negative = inhibition [12]: 0.888%
- activity [13]: -51.5%
- activity [14]: -67.4%
- Potency [10]: 11.5 µM (active)

SMILES: C1CCc2nnnn2CC1
- Potency (Papain (Carica papaya)): inactive

SMILES: COC(=O)[C@H]1[C@H]2C[C@H]3c4[nH]c5ccccc5c4CCN3C[C@H]2CC[C@@H]1O
- Potency (Papain (Carica papaya)): inactive

SMILES: CCCCCCCCCCCCCCCCOP(=O)([O-])OCC[N+](C)(C)C
- Potency [2]: inactive
- Potency [8]: 10.6 µM (active)
- Potency [3]: 11.9 µM (active)
- activity change, negative = cytotoxicity [9]: -18.3% [at 8.35 µM] (inactive)
- outcome [10]: inactive [at 8.33 µM]

SMILES: N[C@@H](Cc1cnc[nH]1)C(=O)O
- Potency (Papain (Carica papaya)): inactive

SMILES: C[C@@H]1C(=O)NC2=Nc3cccc(Cl)c3CN21
- Potency (Papain (Carica papaya)): inactive

SMILES: CN(C)CCCOc1nn(Cc2ccccc2)c2ccccc12
- Potency [8]: 9.44 µM (active) and 25.8 µM (active)
- Potency [3]: 10.6 µM (active) and 14.5 µM (active)

SMILES: O=C1CCC(c2ccc(-n3ccnc3)cc2)=NN1
- Potency (Papain (Carica papaya)): inactive

SMILES: COc1cc(-c2ccc(=O)[nH]n2)ccc1OC(F)F
- Potency [8]: inactive
- Potency [3]: inactive

SMILES: CN1C2CCC1CC(OC(=O)c1c[nH]c3ccccc13)C2 (stereo unspecified)
- Potency (Papain (Carica papaya)): inactive

SMILES: C#C[C@]1(O)CC[C@H]2[C@@H]3CCC4=CC(=O)CC[C@@H]4[C@H]3CC[C@@]21C
- Potency [3]: 26.6 µM (active)

SMILES: CC(C)COC(=O)OCN1C(=O)CN(CCN2CC(=O)N(COC(=O)OCC(C)C)C(=O)C2)CC1=O
- Potency (Papain (Carica papaya)): inactive

SMILES: CCCn1c(=O)[nH]c(=O)c2[nH]cnc21
- Potency (Papain (Carica papaya)): inactive

SMILES: C=C1C(=C/C=C2\CCC[C@]3(C)[C@@H]([C@H](C)/C=C/[C@@H](O)C4CC4)CC[C@@H]23)C[C@@H](O)C[C@@H]1O
- Potency [8]: 15 µM (active)
- Potency [3]: 16.8 µM (active)
- Potency [9]: inactive

SMILES: CC(=O)O[C@H]1C[C@@H]2CC[C@@H]3[C@H](CC[C@@]4(C)[C@H]3C[C@H]([N+]3(C)CCCCC3)[C@@H]4OC(C)=O)[C@@]2(C)C[C@@H]1[N+]1(C)CCCCC1
- Potency (Papain (Carica papaya)): inactive

SMILES: CC(=O)OCC(=O)[C@@]1(O)CC[C@H]2[C@@H]3CCC4=CC(=O)C=C[C@]4(C)[C@H]3[C@@H](O)C[C@@]21C
- Potency [2]: inactive
- Potency [3]: 18.8 nM (active) and 183 nM (active)

SMILES: N[C@H](Cc1c[nH]c2ccccc12)C(=O)O
- Potency [8]: inactive
- Potency [3]: inactive

SMILES: Oc1ccc(Cl)cc1Sc1cc(Cl)ccc1O
- Potency [2]: 12.3 µM (active)
- Potency [8]: 18.8 µM (active)
- outcome [5]: inactive
- Potency [6]: inactive
- Potency [7]: 31.2 µM (active)
- activity change, negative = inhibition [7]: -4.98% [at 12.7 µM] (inactive)
- activation [15]: 18.9% [at 30.8 µM] (inactive)
